This note sets out measurements from PubChem BioAssay AID1347077 (National Center for Advancing Translational Sciences (NCATS), 2019).

Fewer than 10 of roughly 44,000 compounds were called active. The call rests on the fitted dose curve; in most records, active means well fitted activation curve with a large enough effect; inconclusive means small, poorly fitted or top-dose-only effect, or another doubt; inactive means no such curve, though single readings can be large or run the other way. Not all results are given here.

Sequence of Beta-2 adrenergic receptor (Homo sapiens) (P07550 whole entry, looked up): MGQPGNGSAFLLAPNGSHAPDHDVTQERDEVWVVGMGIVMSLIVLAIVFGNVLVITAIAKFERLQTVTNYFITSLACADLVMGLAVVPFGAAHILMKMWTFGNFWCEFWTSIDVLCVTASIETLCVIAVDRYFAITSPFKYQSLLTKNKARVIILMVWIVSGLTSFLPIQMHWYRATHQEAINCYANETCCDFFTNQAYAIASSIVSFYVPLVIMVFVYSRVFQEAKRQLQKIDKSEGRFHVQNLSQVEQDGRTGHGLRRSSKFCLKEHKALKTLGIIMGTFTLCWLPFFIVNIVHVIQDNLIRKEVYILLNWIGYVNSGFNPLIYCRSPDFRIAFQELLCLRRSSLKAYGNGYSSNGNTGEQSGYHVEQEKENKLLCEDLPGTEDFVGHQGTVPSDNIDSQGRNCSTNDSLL

This assay addresses Beta-2 adrenergic receptor (Homo sapiens) (UniProt P07550). Description: qHTS assay of beta-arrestin-biased ligands of beta2-adrenergic receptor: NCGC Sytravon Library Screen. The following applies: HTLA Tango cells, beta-arrestin recruitment, luciferase luminescence, 18 h; series mostly up to 46.1 µM. The source says:
The concept of biased agonism is an emerging concept of molecular pharmacology which proposes that seven transmembrane receptors (7TMRs) or G protein-coupled receptors (GPCRs), exist in multiple signaling conformations and complexes and that ligands (either agonists or antagonists) can induce signaling biased responses for distinct signal transduction cascades. […] Furthermore, accumulating evidence over the last decade has drawn attention to a novel function of beta-arrestins as signal transducers that scaffold various signaling molecules upon activation of 7TMRs. […] This beta-arrestin-biased signaling presumably leads to distinct physiological outcomes from those by G protein activation. Additionally, the active receptor conformations which prefer on this beta-arrestin signaling are likely different from those activating G protein signaling. […] The goal of this screening project will be to discover and optimize novel beta-arrestin-biased ligands for beta2-AR signaling. A luminescent cell-based assay for beta2-AR-mediated agonism, known as the Tango assay, has been validated in which ligand binding of a recombinant beta2-AR and subsequent recruitment of a recombinant beta-arrestin lead to the release of the transcriptional activator tTA, which upregulates transcription of a tTA-responsive luciferase gene. […] Compounds from the NCGC Sytravon Library collection were screened as a concentration-titration series that ranged from 46 microM to 0.6 nM. NIH Molecular Libraries Probe Production Network [MLPCN] NIH Chemical Genomics Center [NCGC] MLPCN Grant: Fast-track/HHSN271700800025C PI: Bryan Roth and Bob Lefkowitz
Tango cells were dispensed into white, solid, tissue-culture-treated 1536-well plates at 1500 cells/well in DMEM, containing 1% fetal bovine serum (FBS). Then, 23 nL of compounds or DMSO were delivered to each well using a pin tool. Plates were incubated at 37 degrees C, 5% CO2 for 18 hr. Then 2.5 uL luminescent substrate mix (in-house prepared: 150 mM Tris-Cl, pH 7.6, 3 mM MgCl2, 1% Triton X-100, 5 mM DTT, 0.5 mM CoA, 0.15 mM ATP, 0.44 mM D-luciferin, final concentrations) was added to each well. Plates were then incubated for 15 minutes at room temperature, and subsequently measured on a ViewLux plate reader for luminescent signal using a clear filter with a 10 second exposure and 2x binning. The %Activity was determined from the corrected luminescence values. […] Concentration-response curves were fitted to the signals arising from the resulting luminescence. The concentration-effect curves were then classified based on curve quality (r2), response magnitude and degree of measured activity, and compounds were subsequently categorized based on their curve class.
On the technique in general: In qHTS, concentration-response curves come from the screen itself.
For `Cc1ccc(CN2COc3cc(C)c4c(oc(=O)c5ccccc54)c3C2)cc1`, the compound was called inactive.

Turning to `COc1ccc(OC)c(-c2csc(-c3c(N)c(C(=O)c4ccccc4)n4ccccc34)n2)c1`, the outcome was inactive.

Consider `COc1ccc(CNC(=O)c2ccc3c(c2)nc2n3CCOC2)c(OC)c1`, for which the outcome was inactive.

In the case of `CCOC(=O)c1scc(-c2ccc(C)cc2)c1S(=O)(=O)Nc1cc(C)ccc1C`, the outcome was inactive.

Turning to `CCN(CCCNC(=O)c1ccc(Sc2ccc(C)cc2)c(NC(C)=O)c1)c1cccc(C)c1`, the outcome was inactive.

Turning to `CCOc1cccc(NC(=O)c2ccc(F)c(S(=O)(=O)N(CC)c3cccc(C)c3)c2)c1`, the compound was called inactive.

In the case of `COc1ccc(C(=O)c2oc3ccccc3c2NC(=O)COc2cccc(C)c2)cc1`, the compound was called inactive.

On to `Cc1ccccc1OCc1ccc(-c2nc(C#N)c(N3CCCCC3)o2)o1`, for which the outcome was inactive.

For `CCCCc1nn2c(=O)cc(COC(=O)c3ccc(NC(=O)c4ccccc4C)cc3)nc2s1`, the outcome was inactive.

Take `COC(=O)NNC(=O)C1CCC(C)CC1` (configuration not stated): the compound was classed as inactive.

In the case of `CCc1nnc2c3ccccc3nc(N3CCN(c4ccc(C)cc4C)CC3)n12`, the result was inactive.

As to `CCOc1ccc(CNC(=O)Cn2cc3c(n2)-c2c(oc(C(=O)N4CCCC4)c2C)CC3)cc1`, the outcome was inactive.

Take `CCOCCc1nn2c(=O)cc(COC(=O)CNC(=O)c3ccc(C(C)(C)C)cc3)nc2s1`: the outcome was inactive.

Take `CCC(=O)N1CCc2cc(Br)cc(S(=O)(=O)NCc3ccc(Cl)cc3)c21`: the outcome was inactive.

As for `Cc1nc2nc(NCc3cccc(Br)c3)[nH]n2c(=O)c1Cc1ccccc1`, the compound was classed as inactive.

For `COc1ccc(NC(=O)C(c2ccccc2)N2Cc3ccccc3C2=O)cc1` (configuration not stated), the result was inactive.

`Cc1nc2sc(C)c(C)n2c(=O)c1S(=O)(=O)NCCc1ccc(Cl)cc1`: the call was inactive.

Take `CCOc1ccc(OCC)c(NS(=O)(=O)c2ccc3[nH]c(=O)ccc3c2)c1`: the compound was classed as inactive.

On to `COc1ccc(S(=O)(=O)NCCSc2nnnn2-c2ccccc2)cc1`, for which the compound was classed as inactive.

`Cc1ccccc1CNC(=O)CCCn1nc(C)c2sc3ccccc3c2c1=O`: the outcome was inactive.

Regarding `COc1cccc(N2CC(NC(=O)/C=C\c3ccccc3)CC2=O)c1` (configuration not stated), the compound was classed as inactive.

For the compound `O=C(CSc1ncc(-c2ccccc2)[nH]1)Nc1ccc(F)cc1F`, the call was inactive.

In the case of `COc1ccc(Cl)cc1NC(=O)CCC(=O)c1ccc(C)cc1`, the compound was classed as inactive.

With `Cc1c(NC(=O)C(C)(C)C)cccc1-c1nc2ccccc2s1`, the result was inactive.

For `Cc1nn(CC(=O)O)c(=O)c2cc3cc(F)ccc3n12`, the compound was called inactive.

For `CCc1ccc(N(CC)C(=O)CCn2cnc3onc(-c4ccc(F)cc4)c3c2=O)cc1`, the call was inactive.

For `COc1ccc(CCNC(=O)c2cnc3sc(N4CCCCCC4)nn3c2=O)cc1OC`, the outcome was inactive.

In the case of `CCCn1c(=N)c(C(=O)NCc2ccccc2)cc2c(=O)n3cccc(C)c3nc21`, the call was inactive.

As for `COc1ccc(CCNC(=O)c2cc(=O)c3c(C)cc(C)cc3o2)cc1OC`, the compound was called inactive.

As for `Cc1ccc(S(=O)(=O)N2CCc3cc(C(=O)Nc4ccc(Cl)cc4C)ccc32)cc1`, the result was inactive.

For `COc1cccc(NC(=O)CSC2=Nc3ccccc3C3=NC(CC(=O)NC4CCCCC4)C(=O)N23)c1` (configuration not stated), the outcome was inactive.

Regarding `CCCCOc1ccc(CNC(=O)c2ccc3c(c2)N(C)C(=O)C2CCCCN32)cc1` (configuration not stated), the compound was called inactive.

Turning to `COc1ccccc1NC(=O)c1oc2ccccc2c1NC(=O)C(C)C`, the outcome was inactive.

`COc1ccc(CCNc2ncnc3onc(-c4ccc(Cl)cc4)c23)c(OC)c1`: the compound was called inactive.

With `Cc1csc2nc(COC(=O)c3ccc(NC(=O)COc4ccccc4F)cc3)cc(=O)n12`, the compound was classed as inactive.

`COc1ccc(N2CCN(C(=O)C3CCCN(C(=O)c4cc5sccc5n4C)C3)CC2)cc1` (configuration not stated): the outcome was inactive.

For `O=C(COc1ccccc1F)OCc1cc(=O)n2nc(C3CCCCC3)sc2n1`, the outcome was inactive.

Turning to `CCC1CCCCN1Cc1c(O)ccc2c(=O)c(Oc3ccccc3Cl)c(C(F)(F)F)oc12` (configuration not stated), the outcome was inactive.

Take `Cc1cc(=O)n(CC(=O)Nc2cccc([N+](=O)[O-])c2)c(-n2nc(C)cc2C)n1`: the call was inactive.

In the case of `CCOC(=O)c1c(C)[nH]c(CCC(=O)NCCCN2CCN(c3cc(C)ccc3C)CC2)c1C`, the compound was called inactive.

On to `COc1cc(Nc2nc(-c3ccc(OC)c(OC)c3)nc3ccccc23)cc(OC)c1`, for which the result was inactive.

For `Cc1cc(C)cc(OC(C)C(=O)Nc2nc3c(s2)CCCC3)c1` (configuration not stated), the compound was classed as inactive.

Consider `COCCn1c(SCC(=O)c2cc(C)ccc2C)nc2cc(C(=O)NC3CCCC3)ccc2c1=O`, for which the compound was classed as inactive.

As to `CCOc1ccccc1NC(=O)CCn1cnnn1`, the compound was called inactive.

Regarding `Cc1ccc(N(C)C(=O)C2CCN(S(=O)(=O)c3ccc4c(c3)CCCN4C(=O)C3CCC3)CC2)cc1`, the compound was classed as inactive.

For `CC(=O)Nc1ccc(S(=O)(=O)NCC2CCC(C(=O)NCCc3ccccc3)CC2)cc1` (configuration not stated), the compound was called inactive.

In the case of `CCOc1ccccc1C(=O)NC1(C(F)(F)F)C(=O)Nc2c1c(=O)[nH]c(=O)n2-c1ccc(F)cc1` (configuration not stated), the result was inactive.

On to `CCN(CC)S(=O)(=O)c1nnc(NC(=O)COc2ccccc2Cl)s1`, for which the outcome was inactive.

As to `COc1ccc(-c2cccc(NS(=O)(=O)c3cc(C)c(OC)c(C)c3C)c2)nn1`, the call was inactive.

Consider `O=C(NC1(C(F)(F)F)N=C(c2ccccc2)N(C2CCCCC2)C1=O)c1ccccc1F` (configuration not stated), for which the compound was called inactive.

`Cc1ccc(CCNC(=O)c2ccc3c(c2)nc2n3CCC(C)C2)cc1` (configuration not stated): the outcome was inactive.

`Cc1ccccc1NC(=O)Cn1c(=O)n(CCCCC(=O)NCc2ccccc2Cl)c(=O)c2ccccc21`: the result was inactive.
